Screening data as filed in PubChem BioAssay.
Calb FLC: C. albicans growth inhibition with fluconazole, primary screen, CaCi-2 strain, Alamar Blue fluorescence; C. albicans CaCi-2 (fluconazole-resistant clinical isolate) + fluconazole, 48 h; growth inhibition, % (no concentration beside the values); hit rate 0.57% among 300,000; AID 1979, 2009;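 active = growth inhibition above about 58% in most replicates, limit read from the data, passing the limit was not always enough; inconclusive = exactly half the replicates above a set limit; inactive = most replicates below a set limit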;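 note: all wells also contain fluconazole at 8 µg/ml as a sub-toxic cotreatment; 0% = median of DMSO wells and 100% = median of geldanamycin control wells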
Beta cell apopt: inhibitors of cytokine-induced beta cell apoptosis, primary screen, luminescence; hit rate 0.8% among 300,000; AID 435005, 2010; protection from apoptosis, % (test concentration not listed); INS-1E cytokine-induced death, ATP luminescence, 48 h; percent of positive-control rescue, neutral wells zero;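 active = Every replicate reaches about 75%, or at least half do and their mean reaches it too, limit read from the data; inconclusive = At least half of replicates reach the limit but their mean does not; inactive = Under half of replicates reach the limit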;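 note: 0% = cytokine-treated negative control wells and 100% = positive control rescue; higher means more ATP so stronger rescue from cytokine killing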
CSC inhib: cancer stem cell viability inhibitors, primary screen, luminescence | cancer stem cell-like cells viability | inhibition, % at 7.5 µM | hit rate 1.1% among 300,000 | AID 2717, 2010; in the data active = inhibition above about 75%; inconclusive = no clear call, values can overlap the other calls; tested in HMLE shEcad cells
PP1 counter: PP1-alpha phosphatase inhibitors, primary screen, counter-screen for PP5 inhibitor project, biochemical, fluorescence, OMFP substrate, single point; Serine/threonine-protein phosphatase PP1-alpha catalytic subunit (Homo sapiens), P62136; hit rate 0.9% among 320,000; purified PP1alpha; inhibition, % at 6.7 µM;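 active = inhibition above the mean inhibition of all tested compounds plus 3 SD, computed separately for each screening campaign, cut at about 15% in these data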
Target sequence (P62136 whole entry, looked up): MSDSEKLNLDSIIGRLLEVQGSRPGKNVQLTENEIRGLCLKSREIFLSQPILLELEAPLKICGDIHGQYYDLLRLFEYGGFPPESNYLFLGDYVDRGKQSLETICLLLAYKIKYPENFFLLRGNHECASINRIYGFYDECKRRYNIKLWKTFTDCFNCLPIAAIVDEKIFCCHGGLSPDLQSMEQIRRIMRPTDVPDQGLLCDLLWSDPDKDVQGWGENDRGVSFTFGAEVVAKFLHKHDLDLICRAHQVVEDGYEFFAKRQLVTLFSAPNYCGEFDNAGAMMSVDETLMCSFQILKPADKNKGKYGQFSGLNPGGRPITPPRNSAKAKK
PP5 primary: PP5 phosphatase inhibitors, primary screen, biochemical, fluorescence; purified PP5c, OMFP substrate fluorescence; inhibition, % at 6.7 µM; hit rate 0.18% among 320,000; Serine/threonine-protein phosphatase 5 (Homo sapiens), P53041;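 active = inhibition above the campaign's mean inhibition across all tested compounds plus 3 SD, cut at about 9.5% in these data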;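 note: 0% = DMSO only and 100% = 100 µM cantharidin control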
Mdm2-MdmX inh: inhibitors of human Mdm2-MdmX association, primary screen, cell-based, luminescence, split luciferase, SaOS-2, uHTS | AID 485346, 2010 | hit rate 3% among 330,000 | inhibition, % at 8 µM | SaOS-2 split-luciferase Mdm2/MdmX complementation | Protein Mdm4 (Homo sapiens) + E3 ubiquitin-protein ligase Mdm2 (Homo sapiens), …;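 active = inhibition of at least 50% at 8 µM in the primary screen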
Mdm2 MdmX conf: Mdm2-MdmX complex disruptors, retested hits, confirmation, luminescence, single concentration. hit rate 55% among 10,000. AID 489028, 2010. inhibition, % at 8 µM. Mdm2-MdmX binding, luminescent assay. shares compounds with Mdm2-MdmX inh; in the data active = inhibition above about 40%
FLuc counter: full-length luciferase signal inhibition, confirmation, counter-screen for Mdm2/MdmX interaction inhibitor project, cell-based, single concentration, SaOS-2; shares compounds with Mdm2-MdmX inh; SaOS-2 full-length luciferase counterscreen, luminescence; inhibition, % at 8 µM; hit rate 77% among 6,200; AID 504607, 2011;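 active = mean inhibition at 8 µM reaching about 37%, which flags the compound as non-specific, limit read from the data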;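 note: p53-null SaOS-2 cells with luciferase driven by a doxycycline-inducible promoter; compound on cells about two nights before reading with doxycycline added after day one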
The depositor's hits bear a star; ? = inconclusive; . = no result shown. Only some compounds are listed: those with a hit (about 4.9% of all), similar ones and a draw of the others.

SMILES | Calb FLC | Beta cell apopt | CSC inhib | PP1 counter | PP5 primary | Mdm2-MdmX inh | Mdm2 MdmX conf | FLuc counter
COc1ccc(S(=O)(=O)c2nnn(-c3cccc(Cl)c3)c2N)cc1 | -14 | -2 | 0 | -4 | 1 | 12 | . | .
Cc1ccc(-c2cc(C(F)F)nc3sc4c(=O)[nH]cnc4c23)cc1 | . | 14 | -6 | -1 | 0 | 71* | -2 | .
CC(NC(=O)C(=O)NN=C1CCCC1)c1ccccc1 (stereo not drawn) | 4 | -2 | -5 | 1 | 2 | 15 | . | .
O=C(NC(NC(=S)Nc1cccc(Cl)c1)C(Cl)(Cl)Cl)OCc1ccccc1 (stereo not drawn) | -18 | 19 | 116* | 12 | 5 | 92* | 55* | 53*
C=CCOc1c(Cl)cc(C(=S)N2CCCC2)cc1OCC | -2 | . | 68 | -2 | 5 | 58* | 28 | .
CC(=O)c1cccc(NS(=O)(=O)c2ccc(N/C=C\C(=O)c3ccc(C)cc3)cc2)c1 | -22 | 45 | -6 | -1 | 3 | 41 | . | .
COc1ccc(C(=O)Nc2nc(-c3cccs3)cs2)cc1 | -17 | -5 | 13 | -3 | 3 | -65 | . | .
Cn1nc([N+](=O)[O-])nc1Sc1nnc(-c2ccccc2)o1 | 2 | -15 | -2 | 1 | 0 | 100* | 76* | 52*
Cc1nn(-c2ccccc2)c2[nH]c(=O)c(CNCc3ccc4c(c3)OCO4)cc12 | -9 | 1 | . | -3 | -2 | 12 | . | .
CC/C(=C\C1CCCCC1)C(NP(=O)(c1ccccc1)c1ccccc1)c1ccccc1 (stereo not drawn) | -1 | 6 | 126* | 9 | 5 | 55* | 15 | .
COc1cccc(/C=C2/Sc3ccc(C(=O)NCCN4CCCCCC4)cc3NC2=O)c1 | 1 | . | -16 | 10 | 2 | 98* | 30 | .
COc1ccc(CC(=O)N/N=C(\C)CC(=O)Nc2ccc3c(c2)OCCO3)cc1OC | 2 | 6 | -16 | 2 | -1 | -8 | . | .
O=C(/C=C/c1ccccc1)NC(=S)Nc1ccc2c3c(cccc13)CC2 | 3 | 13 | 8 | 0 | 0 | 59* | 12 | .
CCN(C(=O)COC(=O)C1CCN(S(=O)(=O)c2ccc3c(c2)OCCO3)CC1)C1CCCCC1 | 0 | -6 | -12 | -4 | 0 | -3 | . | .
COc1cc2c(c(OC)c1OC)-c1ccc(NC(=O)c3ccccc3)c(=O)cc1[C@@H](NC(C)=O)CC2 | -2 | 18 | 45 | . | . | 57* | 65* | 63*
COc1ccc(-c2cc(=O)oc3cc(OCC(C)=O)ccc23)cc1 | 10 | 2 | -5 | 0 | 0 | 12 | . | .
Cc1cccn2c(=O)c(C=NCc3ccco3)c(Nc3ccc(SC(F)F)cc3)nc12 | 0 | 25 | -3 | -1 | -3 | 56* | 5 | .
COc1ccccc1CCNC(=O)C1CCN(c2nnc(C)c3c(C)n(-c4ccc(C)cc4)nc23)CC1 | 28 | 33 | 11 | 6 | 2 | 89* | 39 | 79*
COc1ccccc1C/C(N)=N/OC(=O)c1cccs1 | -19 | . | . | -2 | -1 | 51* | 11 | .
CCOC(=O)C1CCN(c2cc3c(cc2NC(=O)c2ccc(OC)c(OC)c2)n(C)c(=O)n3C)CC1 | -6 | 21 | -11 | -2 | 1 | 65* | 26 | .
Cc1ccc(-c2csc3nc4cc(C(N)=O)ccc4c(=O)n23)cc1 | 12 | -7 | 8 | 1 | 2 | -5 | . | .
COc1ccc(C)cc1NC(=O)CN1CCCC1c1ccc2c(c1)OCCCO2 (stereo not drawn) | . | 0 | -8 | . | . | 32 | . | .
CCc1ccc2nc(N(CCCN(C)C)C(=O)c3ccc(S(=O)(=O)N4CCc5ccccc5C4)cc3)sc2c1 | -1 | 30 | -1 | 17* | 2 | 99* | 5 | .
CCOC(=O)C1CCN(C(=O)c2oc3ccc4c(c3c2C)C(O)CC2(CCCCC2)O4)CC1 (stereo not drawn) | -9 | 5 | 28 | -4 | 1 | 20 | . | .
Cn1c(NC(=O)/C=C\c2ccccc2)cc(=O)n(C)c1=O | 5 | -2 | -16 | 1 | 0 | -98 | . | .
SMILES | Calb FLC | Beta cell apopt | CSC inhib | PP1 counter | PP5 primary | Mdm2-MdmX inh | Mdm2 MdmX conf | FLuc counter
CC(=O)c1ccc(OC(=O)C2CSC3(C)CCC(=O)N23)cc1 (stereo not drawn) | . | -4 | . | 3 | 2 | -17 | . | .
CCN(CC(=O)NCc1ccc(F)cc1)C(=O)CN1CCN(c2cc(Cl)ccc2C)CC1 | -18 | -2 | -5 | 0 | -1 | -3 | . | .
COc1cccc(C(C(=O)NC2CCCC2)N(C(=O)c2ccco2)c2ccccc2)c1OC (stereo not drawn) | 7 | -6 | -7 | -3 | 0 | -5 | . | .
CCc1ccc(C(=O)Cn2ncc(Cl)c(Cl)c2=O)cc1 | 21 | -11 | -6 | -6 | 1 | 96* | 88* | 51*
CC(C)c1cccc(C(C)C)c1NC(=O)c1ccc(OCC(=O)NCc2ccccc2)cc1 | -3 | -4 | -7 | -1 | -2 | 75* | 60* | 56*
Cc1cc(-n2c(C)cc(C(=O)COc3cccnc3[N+](=O)[O-])c2C)no1 | . | . | . | . | . | 34 | . | .
Cc1ccc(S(=O)(=O)Nc2cccc(C(=O)NCC3CCCO3)c2)cc1F (stereo not drawn) | 3 | 5 | -4 | -6 | 0 | 11 | . | .
COc1ccc(S(=O)(=O)N/N=C(/C)c2ccncc2)c(OC)c1 | 2 | -5 | -7 | -5 | -1 | -13 | . | .
COc1ccc(-c2cc(C(F)(F)F)c3c(N)c(C(=O)NCCSC)sc3n2)cc1 | 53 | . | 5 | 3 | -2 | 0 | . | .
Cc1ccc(-n2[nH]c(=O)c3cccnc32)cc1 | 23 | 0 | -3 | -1 | 1 | -16 | . | .
Cc1ccc2nc(NC(=O)CSc3nc(=O)n(CCN(C)C)c4c3CCCC4)sc2c1 | 5 | -4 | -2 | 1 | 0 | 65* | 49* | 71*
CC1CCN(CC(=O)NCc2ccco2)CC1 | 2 | 1 | 0 | -5 | 1 | 3 | . | .
COc1ccc(C2CCCN2C(=O)Nc2ccccc2)cc1OC (stereo not drawn) | 1 | -8 | 3 | -3 | 0 | -3 | . | .
COc1cnc(-c2ccccn2)nc1NC(C)C | 113* | 68 | -2 | 4 | 1 | 79* | 87* | 48*
Cc1[nH]nc2nc(SCC(=O)NCCC3=CCCCC3)n(-c3ccc(Br)cc3)c(=N)c12 | 2 | 93* | 56 | 14 | 1 | 91* | 47* | 31
C/C(N)=C(/C#N)C(=O)COC(=O)c1ccccc1Oc1ccccc1 | 26 | -6 | . | 2 | 3 | 22 | . | .
